This note sets out measurements from PubChem BioAssay AID485367 (National Center for Advancing Translational Sciences (NCATS), 2010).

Among all 330,000 compounds or so, about 560 (0.17%) were called active. Another 1% or so got no clear call; they are omitted. Many of the other results were omitted from the sample, so actives are more common in it than they were. Values without a mark were called inactive. Calls come from the whole dose curve; as a rule, active = well fitted inhibition curve with a large enough effect; inconclusive = small, poorly fitted or top-dose-only effect, or effect the other way; inactive = flat fitted curve, though single readings scatter.
Potency is the fitted concentration of half-maximal effect.

ATP-dependent 6-phosphofructokinase (Trypanosoma brucei brucei), sequence (O15648 whole entry, looked up): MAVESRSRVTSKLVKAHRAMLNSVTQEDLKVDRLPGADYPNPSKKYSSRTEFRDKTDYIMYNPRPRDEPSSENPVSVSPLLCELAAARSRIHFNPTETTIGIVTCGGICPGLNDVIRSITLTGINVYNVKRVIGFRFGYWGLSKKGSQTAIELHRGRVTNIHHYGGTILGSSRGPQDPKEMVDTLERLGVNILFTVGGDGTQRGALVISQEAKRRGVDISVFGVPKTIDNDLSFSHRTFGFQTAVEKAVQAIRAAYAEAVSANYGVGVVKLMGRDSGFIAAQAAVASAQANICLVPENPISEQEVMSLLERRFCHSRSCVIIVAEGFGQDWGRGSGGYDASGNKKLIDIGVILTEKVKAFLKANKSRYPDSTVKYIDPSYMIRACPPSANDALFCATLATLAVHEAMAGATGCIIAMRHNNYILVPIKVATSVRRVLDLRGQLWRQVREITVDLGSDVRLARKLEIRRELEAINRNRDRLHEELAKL

In this assay the target is ATP-dependent 6-phosphofructokinase (Trypanosoma brucei brucei) (UniProt O15648). Briefly: qHTS Assay to Find Inhibitors of T. brucei phosphofructokinase. Note: nearly all actives have a fitted effect of over 60% in size. The note with it: T. brucei PFK, ADP-Glo luminescence; series mostly up to 57.5 µM; activity, negative = inhibition: at the top concentration. The text has this:
NIH Molecular Libraries Probe Production Network [MLPCN] NIH Chemical Genomics Center [NCGC] Grant: 1 R03 MH092153-01 PI Name: Malcolm Walkinshaw, University of Edinburgh NCGC Assay Overview: Various species of the protozoan family Trypanosomatidae are responsible for a range of serious human diseases in tropical and subtropical areas of the world. […] Many of the disorders caused by trypanosomatids are fatal if left untreated, but most currently used drugs are inefficient and toxic. […] Oxidative metabolism involving the mitochondrial tricarboxylic acid cycle and oxidative phosphorylation are repressed in these parasites, and recent RNA interference (RNAi) experiments have shown that even partial depletion of certain individual glycolytic enzymes can lead to the death of cultured parasites. One such glycolytic enzyme, phosphofructokinase (PFK), catalyzes the formation of fructose-1,6-bisphosphate (F1,6BP) and ADP from fructose-6-phosphate (F6P) and ATP, and in many metabolic circumstances makes an important contribution to the control of flux through the glycolytic pathway. As a specific glycolytic target, PFK is particularly attractive as it catalyzes the first irreversible step in glycolysis, and structural and kinetic studies have shown very substantial and essential differences from corresponding host enzymes, allowing for the discovery of parasite-selective inhibitors. The goal of this screen is to find small-molecule inhibitors of T. brucei PFK using a biochemical assay that measures PFK activity as a function of ADP production. A luminescence-based assay for T. brucei PFK activity has been developed which uses luciferase to detect production of ADP. Traditional luciferase-based nucleotide detection reagents rely on ATP production as a direct substrate for the luciferase reaction; however, PFK catalyzes the transfer of a phosphate from ATP to F6P, resulting in the net depletion of ATP. To directly measure the ADP product of the PFK reaction, we used the ADP-Glo detection kit (Promega), which utilizes two separate reactions to 1) deplete all remaining uncatalyzed ATP and 2) convert all remaining ADP to ATP, which is then detected through a traditional luciferase-coupled reaction. Compounds were screened as a concentration-titration series that ranged from 57 uM to 0.7 nM.
NCGC Assay Protocol Summary: NCGC Assay Protocol Summary: Substrate buffer was dispensed into white, solid 1536-well plates at 3uL/well in 0.1M triethanolamine (TEA) buffer, pH 8.0, containing final concentrations of 5 mM MgCl2, 0.01% Tween20, 0.5 mM fructose-6-phosphate (F6P) and 0.1mM ATP. Then, 23 nL of compounds or DMSO were delivered to each well using a pin tool. One uL T. brucei PFK (0.1M TEA, 0.01% Tween20, 0.1% bovine serum albumin (BSA) and 1.25nM PFK, final concentrations) was then dispensed, and plates were incubated at room temperature for 45 min. The luminescent detection reagent, ADP-Glo (Promega), was then added in two steps: the first reagent, ADP-Glo (which converts remaining uncatalyzed ATP), was added at 2.5uL/well and incubated for ten minutes at room temperature, and the second component, Kinase Detection reagent (which converts ADP to ATP as a substrate for luciferase-based luminescence), was added immediately after at 5uL/well, followed by one final ten minute room temperature incubation. The plates were measured on a ViewLux plate reader for luminescent signal using a clear filter with a one second exposure. The %Activity was determined from the corrected luminescence values. As no specific T. brucei PFK inhibitors have been identified in the literature, 1x (1.25nM) and 0x PFK enzyme controls (untreated) were included to normalize %Activity of identified inhibitors; 0x enzyme values corresponded to 100%Activity (full inhibition), while 1x PFK enzyme values were used to normalize 0%Activity (no inhibition). Concentration-response curves were fitted to the signals arising from the resulting luminescence. […]
On to `Cn1nnnc1NCc1ccc(Cl)c(Cl)c1`, for which the Potency was 10.7 µM (active).
On to `CCOC(=O)C1SC2(C(F)(F)C(F)F)CC1(O)c1c(c(OC)c3occc3c1OC)O2` (stereo not given), for which the “activity, negative = inhibition” value is 0.275%.
Same read-out and setting: for `OC(Cn1c2ccccc2c2ccccc21)C[n+]1ccccc1` (stereo not given) the value was -2.56%; for `Cc1ccc(-n2c(-c3ccc([N+](=O)[O-])cc3)nc3ccccc3c2=O)cc1`, 6.06%.
As for `CCOP(=S)(OCC)C(O)CCCCCn1c(=O)c(F)cn(C2CCCO2)c1=O` (stereo not given), the “activity, negative = inhibition” value is -1.99%.
Consider `CC(Cc1cccs1)NCc1ccc(Cl)cc1` (stereo not given), for which the “activity, negative = inhibition” value was -2.43%.
In the case of `O=C(Cc1ccc([N+](=O)[O-])cc1)N/N=C/c1ccco1`, the Potency was 19 µM (active).
Turning to `CCCCCCN=C(CC)c1c(O)n(CCCC)c(=O)[nH]c1=O`, the “activity, negative = inhibition” value was -1.16%.
As to `O=C1/C(=C\c2ccc3c(c2)OCO3)N2CCC1CC2`, the “activity, negative = inhibition” value is -7.68%.
The same measure, in the same setting: for `COc1ccc(CCn2c(O)c(C=NCCCn3ccnc3)c(=O)[nH]c2=O)cc1OC` the value was 7.53%.
